Bioassay records deposited in PubChem BioAssay by National Center for Advancing Translational Sciences (NCATS).
Pol beta inh: inhibitors of human DNA polymerase beta; Pol beta primer extension/strand displacement, fluorescence kinetic; P06746; Potency, µM (top dose mostly 114 µM), for the others: top-dose activity change, negative = inhibition, most hits filed as inhibitors; hit rate 1.3% among 340,000; further: on the % scale 0 is the no-effect control and ±100 the full control effect
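Enzyme-only controls used 10 nM Pol beta; buffer lacking enzyme served as negative control. Compound preincubated 15 min, then 50 nM substrate added; 0 and 10 min reads at room temperature.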
POLK inh: DNA polymerase kappa (human) inhibition. purified Pol kappa, fluorescent DNA synthesis assay, 10 min. Potency, µM (titrated, usually from 107 µM), for the others: at the top dose activity, negative = inhibition, hits mostly inhibitors. AID 588579. hit rate 0.53% among 400,000. Q9UBT6; further: on the % scale 0 is the no-effect control and ±100 the full control effect
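Here, compound and 10 nM enzyme are combined for 15 min at room temperature; adding 50 nM substrate (final) starts DNA synthesis, tracked by fluorescence at 0 and 10 min against buffer-only wells.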
Pol iota inh: inhibitors of human DNA polymerase iota; Q9UNA4; Pol iota fluorescent replication assay, 10 min; Potency, µM (titrated, usually from 115 µM), for the others: at the top dose activity, negative = inhibition, hits mostly inhibitors; hit rate 1% among 390,000
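Fluorescent replication assay read twice, at 0 min and 10 min after adding 50 nM (final) substrate. Enzyme (10 nM) and compounds were first incubated 15 min at room temperature; enzyme-free buffer wells were negative controls.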
WRN inhibitor: inhibitors of human WRN helicase; Potency, µM (series often up to 114 µM), inactives show at the top dose activity change, negative = inhibition, usual class: inhibitors; Q14191; hit rate 0.46% among 360,000; WRN helicase unwinding, fluorescent forked duplex, kinetic; further: on the % scale 0 is the no-effect control and ±100 the full control effect; nearly all actives have a fitted effect of over 55% in size
Target sequence (Q14191 whole entry, looked up): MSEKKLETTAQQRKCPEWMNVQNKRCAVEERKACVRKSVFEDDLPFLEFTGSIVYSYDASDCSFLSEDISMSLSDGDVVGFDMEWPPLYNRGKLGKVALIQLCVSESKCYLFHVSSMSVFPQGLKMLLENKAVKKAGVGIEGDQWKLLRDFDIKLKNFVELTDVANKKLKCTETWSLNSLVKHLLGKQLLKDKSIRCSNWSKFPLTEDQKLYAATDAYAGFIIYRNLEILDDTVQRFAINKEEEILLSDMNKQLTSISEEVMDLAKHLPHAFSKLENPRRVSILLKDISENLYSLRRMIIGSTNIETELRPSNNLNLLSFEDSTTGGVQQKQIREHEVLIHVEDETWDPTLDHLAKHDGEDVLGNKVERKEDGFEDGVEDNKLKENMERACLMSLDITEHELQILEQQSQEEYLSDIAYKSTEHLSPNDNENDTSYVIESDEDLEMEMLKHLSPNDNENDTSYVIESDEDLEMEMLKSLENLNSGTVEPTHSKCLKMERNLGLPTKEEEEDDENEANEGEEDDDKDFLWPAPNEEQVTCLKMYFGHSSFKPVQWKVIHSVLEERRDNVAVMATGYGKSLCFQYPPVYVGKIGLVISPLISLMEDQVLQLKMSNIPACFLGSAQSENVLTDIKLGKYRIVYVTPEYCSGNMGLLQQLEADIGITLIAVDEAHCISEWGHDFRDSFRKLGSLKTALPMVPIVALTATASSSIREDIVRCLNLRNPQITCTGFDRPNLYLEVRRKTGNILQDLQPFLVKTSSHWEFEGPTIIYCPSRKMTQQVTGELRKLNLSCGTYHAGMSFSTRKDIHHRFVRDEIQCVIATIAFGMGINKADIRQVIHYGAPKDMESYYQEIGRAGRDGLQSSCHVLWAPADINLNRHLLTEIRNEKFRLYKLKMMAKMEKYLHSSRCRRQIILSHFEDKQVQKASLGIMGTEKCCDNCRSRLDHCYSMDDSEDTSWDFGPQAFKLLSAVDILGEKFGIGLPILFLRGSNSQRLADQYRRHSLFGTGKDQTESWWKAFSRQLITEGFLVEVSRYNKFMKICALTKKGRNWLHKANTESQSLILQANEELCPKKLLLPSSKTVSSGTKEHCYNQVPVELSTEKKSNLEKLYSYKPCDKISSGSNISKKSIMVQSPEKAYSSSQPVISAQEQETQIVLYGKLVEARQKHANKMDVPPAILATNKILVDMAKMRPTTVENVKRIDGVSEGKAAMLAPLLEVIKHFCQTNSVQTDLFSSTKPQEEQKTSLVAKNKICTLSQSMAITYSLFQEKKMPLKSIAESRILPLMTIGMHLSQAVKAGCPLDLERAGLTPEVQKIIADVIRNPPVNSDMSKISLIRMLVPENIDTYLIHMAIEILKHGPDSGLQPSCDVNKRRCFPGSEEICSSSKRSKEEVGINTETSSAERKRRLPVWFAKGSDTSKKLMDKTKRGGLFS
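Kinetic red-fluorescence monitoring (525/598 nm) tracks WRN helicase activity after 100 nM fluorophore-quencher forked duplex and 2 mM ATP are added to 20 nM enzyme pretreated 15 min at room temperature with compound.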
Pol eta inh: blocks human DNA polymerase eta activity | Potency, µM (top dose mostly 114 µM), for the others: at the highest dose activity change, negative = inhibition, hits mostly inhibitors | recombinant Pol eta, fluorescent DNA replication assay | AID 588591 | Q9Y253 | hit rate 1.2% among 390,000; further: on the % scale 0 is the no-effect control and ±100 the full control effect
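Fluorescent replication assay: 50 nM final substrate added after a 15 min room-temperature compound preincubation with 10 nM enzyme. Signal taken at 0 min and again at 10 min.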
An asterisk follows results filed as active; ! = not active in a repeat; [ ] = dose if it differs, or a comment. Rows were chosen to be rich in hits. Some 2.3% of all compounds tested hit in one or more screens of this group. The call rests on the fitted dose curve; in most records, active means well fitted curve in the direction sought with a large enough effect; inconclusive means small, poorly fitted or top-dose-only effect, or another doubt; inactive means no such curve, though single readings can be large; an effect the other way counts as inactive or inconclusive. Potency means the concentration at half of the fitted maximal effect.

Cc1cc(C)cc(N2C(=O)/C(=C\c3ccc(N4CCN(C)CC4)o3)C(=O)NC2=S)c1 was read as Pol beta inh -20%, POLK inh -9%, Pol iota inh 32µM*, WRN inhibitor -19% and Pol eta inh -24%.
CCCCCc1cc(O)c2c(c1)OC(C)(C)C1CC=C(C)CC21 (stereo unspecified) was read as POLK inh -2%[19.4 µM].
COc1cc(/C=C/[N+](=O)[O-])ccc1O was read as Pol beta inh 2%, POLK inh -43%, Pol iota inh 32µM*, WRN inhibitor -7% and Pol eta inh 5%.
`COc1ccccc1/C=C1\C(=O)NC(=S)N(c2ccccc2)C1=O` gave Pol beta inh 2%, POLK inh -4%, Pol iota inh inconclusive, WRN inhibitor -9% and Pol eta inh -19%.
Screening CCC1(Oc2ccccc2)C(=O)NC(=O)NC1=O returned POLK inh -9%, Pol iota inh 13%, WRN inhibitor 0% and Pol eta inh -23%.
For COc1cc2c(cc1OC)-c1c(OC)c(OC)cc3c1C(C2)N(C)CC3 (stereo unspecified) the results were Pol beta inh -2%, POLK inh -22%, Pol iota inh 11µM*, WRN inhibitor 0% and Pol eta inh -24%.
COc1ccccc1-c1nn2c(=O)cc(CN3CCN(C(=O)Nc4ccc(C)cc4Cl)CC3)nc2s1 was read as Pol beta inh -25%, POLK inh -3%[60.1 µM], Pol iota inh 34% and Pol eta inh -21%.
Screening Cc1cc(C=C2C(=O)N(C)C(=S)N(C)C2=O)c(C)n1-c1ccncc1 returned Pol beta inh inconclusive, POLK inh -37%, Pol iota inh -95%, WRN inhibitor inconclusive and Pol eta inh 35µM*.
Screening CCC(Oc1ccc(Cl)cc1)C(=O)OC1CC2CCC(C1)N2C (stereo unspecified) returned POLK inh 8%[19.4 µM].
For CC(N)C(O)c1ccc(O)c(O)c1 (stereo unspecified) the results were POLK inh 3.2µM*!.
CN1CC[C@@]2(C)c3cc(O)ccc3N(C)C12 (stereo partly specified) was read as Pol beta inh -8%[57.1 µM], POLK inh -5%[60.1 µM], Pol iota inh 28µM*! and Pol eta inh inconclusive.
For CCCC(Cn1cncn1)c1ccc(Cl)cc1Cl (stereo unspecified) the results were POLK inh 13%[60.1 µM].
Screening COc1cc([C@@H]2c3cc4c(cc3[C@H](O)[C@H]3COC(=O)[C@@H]23)OCO4)cc(OC)c1OC returned POLK inh 9% and Pol iota inh inconclusive.
Screening O=C(NCc1ccc2c(c1)CCN2C(=O)c1ccccc1)Nc1cccc(C(F)(F)F)c1 returned Pol beta inh -15%, POLK inh -6%[60.1 µM], Pol iota inh 7% and Pol eta inh inconclusive.
For N#CC(C#N)=Cc1cc(O)c(O)c(O)c1 the results were Pol beta inh -26%[57.1 µM], POLK inh 3.2µM*, Pol iota inh 9.5µM* and Pol eta inh 2.2µM*.
`C=C1C(O)C2OC3(CCC(/C=C/C(C)C4CC(C)=CC5(OC(CC(C)(O)C(=O)O)CCC5O)O4)O3)CCC2OC1C(O)CC(C)C1OC2(CCCCO2)CCC1C` (stereo unspecified) gave POLK inh -10%[2.39 µM].
Screening O=C1/C(=C\c2ccccc2)C[C@@]2(O)[C@H]3Cc4ccc(O)c5c4[C@@]2(CCN3CC2CC2)[C@H]1O5 returned POLK inh -3%[19.4 µM].
Cc1cc(C=C(C#N)C#N)ccc1N1CCCC1 was read as Pol beta inh 10%, POLK inh -16%, Pol iota inh 89µM*, WRN inhibitor -24%[57.1 µM] and Pol eta inh -7%.
For CCN1/C(=C\C=C\C2=[N+](CC)c3ccccc3C2(C)C)C(C)(C)c2ccccc21 the results were Pol beta inh 25µM*, POLK inh 18µM*, WRN inhibitor 45µM* and Pol eta inh inactive.
O=C1NC(=O)N(Cc2ccco2)C(=O)/C1=C/c1ccc(-c2cccc([N+](=O)[O-])c2)o1 was read as Pol beta inh 18µM*, POLK inh 22µM*, Pol iota inh 7.9µM*, WRN inhibitor 22µM* and Pol eta inh 8.9µM*.
`On1ccccc1=S` gave POLK inh -6%, Pol iota inh inconclusive, WRN inhibitor 4% and Pol eta inh 1%.
For COc1ccccc1N1C(=O)NC(=O)/C(=C\c2cnn(-c3ccccc3)c2)C1=O the results were Pol beta inh 25µM*, POLK inh -18%, Pol iota inh 18µM*, WRN inhibitor inconclusive and Pol eta inh 40µM*.
`COc1cc2c(cc1O)C[C@H]1NCCc3cc4c(c-2c31)OCO4` gave Pol beta inh 40µM*, POLK inh inconclusive, Pol iota inh 14µM*, WRN inhibitor inconclusive and Pol eta inh inconclusive.
For C[C@@H]1O[C@@H](Oc2c(-c3ccc(O)c(O)c3)oc3cc(O)cc(O)c3c2=O)[C@H](O)[C@H](O)[C@H]1O the results were POLK inh 45µM*, Pol iota inh 35µM*, WRN inhibitor -22% and Pol eta inh inconclusive.
Screening Cc1cc(C(C#N)c2ccc(Cl)cc2)c(Cl)cc1NC(=O)c1cc(I)cc(I)c1O (stereo unspecified) returned POLK inh inconclusive, Pol iota inh inconclusive, WRN inhibitor -28% and Pol eta inh 50µM*.
`COc1cccc2c1C(=O)c1c(O)c3c(c(O)c1C2=O)C[C@@](O)(C(=O)CO)C[C@@H]3O[C@H]1C[C@H](N)[C@H](OC2CCCCO2)[C@H](C)O1` (stereo partly specified) gave POLK inh 10µM* and Pol iota inh inconclusive.
CC(C)[C@H]1C(=O)N2CCC[C@H]2[C@]2(O)O[C@](NC(=O)[C@@H]3C=C4c5cccc6[nH]cc(c56)C[C@H]4N(C)C3)(C(C)C)C(=O)N12 was read as Pol beta inh -3%, POLK inh -35%, Pol iota inh 22µM*, WRN inhibitor -6% and Pol eta inh -12%.
CCCCC(C#N)(Cn1cncn1)c1ccc(Cl)cc1 (stereo unspecified) was read as POLK inh 15%[60.1 µM].
`O=C1C=CC(=O)c2c(O)cccc21` gave POLK inh 2.7µM*.
NC(=O)Cn1cc(C=C2C(=O)NC(=O)NC2=O)c2ccccc21 was read as Pol beta inh 18%, POLK inh -14%, Pol iota inh inconclusive, WRN inhibitor -9% and Pol eta inh 4%.
